Laboratory results taken from ChEMBL document CHEMBL1157539, “Thousands of chemical starting points for antimalarial lead identification” (Nature, 2010).
Whole data set: some 13,000 compounds, median “IFI” near 4, cut for the highest 2% near 17. Many of the other results were omitted from the sample, so the highest values are more common in it than they were.

test: GSK_TCMDC: Inhibition Frequency Index (IFI). The number of non-kinase HTS assays where a compound showed > 50 % inhibition, expressed as a percentage of the number of such assays in which the compound was tested; type: functional

Row | SMILES | IFI [%]
1 | COc1cccc(-c2cccc(-c3ccc(NC(=O)c4ccc([N+](=O)[O-])o4)cc3)n2)c1 | 9.52
2 | FC(F)(F)COc1ccc2ccccc2c1CCNCCCCNCCc1c(OCC(F)(F)F)ccc2ccccc12 | 23.4
3 | O=C(Nc1ccc(-c2cccc(-c3nc4cc(C(F)(F)F)ccc4[nH]3)c2)cc1)c1ccncc1 | 6.42
4 | FC(F)(F)c1cccc(Nc2nc3ccccc3nc2Nc2cccc(C(F)(F)F)c2)c1 | 10
5 | CCOc1cc2ccccc2cc1CNCCCCCCNCc1cc2ccccc2cc1OCC | 11.5
6 | CC(C)COc1ccc(Cl)cc1Cc1ccc(-c2nc3c(F)cccc3[nH]2)o1 | 15.5
7 | C=CCOc1ccc2ccccc2c1CNCCCCCCNCc1c(OCC=C)ccc2ccccc12 | 19.6
8 | CN1CCN(CC(=O)Nc2cccc(-c3cccc(-c4nc5ccccc5[nH]4)c3)c2)CC1 | 1.8
9 | O=C(/C=C/c1ccc(Cl)c(Cl)c1)NCCCCCN1CCCN(C(=O)Nc2cccc(C(F)(F)F)c2)CC1 | 8.61
10 | NC1CCCN(Cc2cccc(-c3ccc(-c4nc5cc(C(F)(F)F)ccc5[nH]4)cc3)c2)C1 (stereo not given) | 5.63
11 | COc1cccc(C(O)CNc2ccnc(Nc3ccc(Cl)cc3)n2)c1 (stereo not given) | 19.8
12 | CCCCN(C(=O)c1ccccc1C)c1nnc(-c2ccccc2C)s1 | 2.56
13 | Cc1cccc(Nc2nc(N[C@@H]3CCCNC3)nc3cc[nH]c(=O)c23)c1 | 16.7
14 | CN(C)c1ccc(-c2ccc(C(=O)NC3CCN(Cc4cccc(C(F)(F)F)c4)CC3)s2)cc1 | 11.1
15 | OCC1CCN(Cc2cccc(-c3ccc(-c4nc5cc(C(F)(F)F)ccc5[nH]4)s3)c2)CC1 | 2
16 | N=C(N)Nc1nc(-c2cccc(NC(=O)NCc3ccc(OC(F)(F)F)cc3)c2)cs1 | 3.79
17 | CN(C)c1ccc(OCCCCCCOc2ccccc2)cc1 | 0.72
18 | C=CCOC(=O)N1CCC(CNCc2cccc(-c3ccc(-c4nc5cccc(C)c5[nH]4)s3)c2)C1 (stereo not given) | 3.81
19 | CCCCC(CC)CN1C(=O)C(c2ccccc2)(c2ccccc2)N=C1N (stereo not given) | 16.3
20 | C[C@@H]1CC[C@H](NC(=O)[C@H](CC2CCCC2)NC(=O)N2CCNCC2)C(=O)CN1S(=O)(=O)c1ccccn1 | 5.93
21 | CNc1ccc(CNCc2ccc(-c3ccc(-c4nc5cc(C(F)(F)F)ccc5[nH]4)cc3)cc2)cc1 | 14.1
22 | c1cc(CN2CCC(CCN3CCCCC3)CC2)cc(-c2cccc(-c3nc4ccccc4[nH]3)c2)c1 | 5.56
23 | Cc1ccc(CNC(=O)[C@H](CC(C)C)Nc2cc(C)nc(NCC3CCCCC3)n2)cc1 | 19.1
24 | CS(=O)(=O)NCCCNCc1ccc(-c2ccc(-c3nc4cc(C(F)(F)F)ccc4[nH]3)s2)cc1 | 4.95
25 | CC(CN(C)C)C(=O)Nc1ccc(-c2ccc(-c3nc4cc(C(F)(F)F)ccc4[nH]3)cc2)cc1 (stereo not given) | 3.6
26 | CC(=O)N1N=C(c2ccc(Cl)cc2)Sc2c1nc(-c1ccccc1)n2C(C)=O | 0
27 | N=C(N)c1ccc2[nH]c(SCc3ccccc3)nc2c1 | 0.94
28 | Cc1nc2ccc(-c3ccc(OC(F)(F)F)cc3)cc2c(O)c1C#N | 1.82

Row | SMILES | IFI [%]
29 | Fc1ccc2c(NN=Cc3ccc(Cl)cc3)ccnc2c1 | 0.74
30 | COc1ccc2ccccc2c1C=NN=c1cc(C)[nH]c2c(C)cccc12 | 1.48
31 | COc1ccc(NC(=O)Nc2ccc(Nc3nc(C)cc(N4CCCC4)n3)cc2)cc1 | 11.8
32 | O=S(=O)(NCCN1CCCC1)c1ccc(-c2cccc(CNCCc3cccs3)c2)cc1 | 9.52
33 | O=C(/C=C/c1ccc(Cl)c(Cl)c1)NCCCCCN1CCC(CCNC(=O)/C=C/c2ccc(Cl)c(Cl)c2)CC1 | 11.2
34 | Nc1nccc2ccc(-c3ccc(OCc4ccccc4)cc3)cc12 | 19.1
35 | CN1CCN(c2nsc3ccc(-c4ccc(OCCN5CCCC5)cc4)cc23)CC1 | 12.2
36 | Cc1cccc2nc(-c3ccc(-c4cccc(CNCCCNS(C)(=O)=O)c4)s3)[nH]c12 | 3.96
37 | CC(=O)Oc1c(Cl)c(C)nc(C)c1-c1ccc(Oc2ccc(OC(F)(F)F)cc2)cc1 | 6.35
38 | COc1cccc(-c2ccc(NC(=O)C3CCCN(Cc4cccc(OC)c4O)C3)cc2)c1 (stereo not given) | 4.35
39 | CCCNCc1ccc(-c2ccc(CN(CCOC)C(=O)CCC(=O)c3ccc(OC)c(F)c3)cc2)nc1 | 0.7
40 | COc1c(CNCCCCCCNCc2c(OC)c(OC)c3ccccc3c2OC)c(OC)c2ccccc2c1OC | 21.3
41 | Cc1ccc(NC(=O)c2ccc(N3CCN(c4ccncc4)CC3)cc2)cc1F | 6.9
42 | Cc1cc(F)ccc1Nc1nc(N(C)c2ccccc2)c2cc(OCCCN(C)C)ccc2n1 | 10.8
43 | COc1cc2nccc(Nc3ccc(OCc4ccc(NC(C)=O)cc4)cc3)c2cc1OC | 5.84
44 | Cc1cccc2nc(-c3ccc(-c4ccc(CN5CCCC(N)C5)cc4)s3)[nH]c12 (stereo not given) | 5.56
45 | Cc1c(C)c2c(c(C)c1O)CC[C@](C)(C(=O)N1CCC(CCN3CCC(c4c[nH]c5ccccc45)CC3)CC1)O2 | 5.88
46 | CCCCCCCCNCc1c(O)ccc2ccccc12 | 7.69
47 | CN1CCN(c2nc(NCCc3ccc(O)cc3)nc(NCc3ccccc3-c3ccc(C(F)(F)F)cc3)n2)CC1 | 11.8
48 | CCNc1cc(C(=O)N[C@@H](Cc2ccccc2)[C@H](O)CNC(C)Cc2cccc(Cl)c2)cc(N2CCCCS2(=O)=O)c1 (stereo not given in full) | 4.9
49 | Cc1cc(-c2cccc(CNCc3ccc(F)cc3)c2)ccc1S(=O)(=O)NCCN1CCCC1 | 12.9
50 | COc1cccc(NC(=O)Cn2c(C)c(C#N)c3ccccc32)c1 | 0
51 | CCn1c(-c2nonc2N)nc2c(-c3cccc(NC(=O)Nc4cccc(Cl)c4)c3)ncc(OCCCN)c21 | 17.6
52 | Cc1ccc(Nc2nccc(NCC(O)c3cccc(C)c3)n2)cc1 (stereo not given) | 18.4
53 | CCN(CCCN1CCCCC1)c1cc(C)nc(Nc2ccc(C(C)C)cc2)n1 | 10.3
54 | Cc1ccc2[nH]c(NC#N)nc2c1 | 0
55 | NCC(NC(=O)c1ccc(-c2c[nH]c3ncccc23)s1)c1ccccc1 (stereo not given) | 16.1
